# Screening data deposited in PubChem BioAssay by several laboratories.
# FGF22 binding: binders of human FGF22 protein, primary screen, FGF22 synaptogenesis inhibitor project, biophysical, thermal shift, single point | Fibroblast growth factor 22 (Homo sapiens), Q9HCT0 | recombinant FGF22 thermal shift, SYPRO orange fluorescence; percent of sucrose octasulfate shift, DMSO zero | activity (Tm shift, normalised), % at 9.99 µM | hit rate 1.5% among 340,000 | AID 651658, 2012;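 active means mean Tm shift, scaled 0 neutral to 100 positive control, at about 1.3% or above, every replicate too, limit read from the data; inconclusive means no clear call, values can overlap the other calls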
# Target sequence (Q9HCT0 whole entry, looked up): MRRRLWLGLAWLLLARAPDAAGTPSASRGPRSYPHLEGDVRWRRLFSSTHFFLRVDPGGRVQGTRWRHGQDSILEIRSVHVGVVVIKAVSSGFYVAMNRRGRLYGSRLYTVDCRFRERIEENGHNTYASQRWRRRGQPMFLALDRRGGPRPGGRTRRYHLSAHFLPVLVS
# SMARCA2 activ: SMARCA2 (BRM) function activators, primary screen, cell-based, luminescence, high throughput | MG213 cells, MMTV-luciferase reporter, dexamethasone, overnight | activation, % at 9.1 µM | hit rate 1% among 370,000 | AID 652017, 2013; in the data active means activation above about 7.8%;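 further: 0% = vehicle wells and 100% = reference activator wells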
# esBAF inh: Bmi1 luciferase reporter increase in mESCs, primary screen, esBAF inhibitor project, mouse ES cells, Bmi1 luciferase knock-in, single point; hit rate 2% among 350,000; 24 h; 100% = twice the neutral-well signal; reporter increase, % at 12.5 µM; in the data active means activation above about 40%; inconclusive means no clear call, values can overlap the other calls;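 further: 0% = median of the plate's neutral control wells and 100% = double that signal; a rise in the Bmi1 reporter signal indicates esBAF inhibition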
# MITF act: activators of MITF-driven TRPM1 promoter reporter, primary screen, cell-based, SK-MEL-5, luciferase, single point; SK-MEL-5 TRPM1-promoter luciferase, 24 h; % of positive control, neutral wells = 0; activation, % at 12.5 µM; hit rate 0.75% among 300,000;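 active means mean activation of at least 80% with every replicate also reaching 80%; inconclusive means mean reaches 80% but some replicate falls short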;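 further: 0% = neutral control wells and 100% = parthenolide positive control wells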
# MLL AF4-AF9 inh: inhibitors of AF4 peptide binding to AF9, primary screen, biochemical, AlphaScreen, biotin-AF4 peptide, FLAG-AF9, single point; inhibition, % at 10 µM; AID 651704, 2012; hit rate 0.47% among 350,000; Protein AF-9 (Homo sapiens), P42568;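 active means every replicate reaching a set inhibition limit, whatever the replicate mean, cut at about 25% in these data; inconclusive means mean inhibition reaches that limit but some replicates miss it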;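 further: 0% = plate neutral control median and 100% = total signal loss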
# Wnt bcat act: Wnt/beta-catenin pathway activators, primary screen, cell-based, plate reader, single point | Wnt/beta-catenin reporter cell assay, activator | activation, % at 9.35 µM | AID 743398, 2014 | hit rate 1.2% among 300,000; in the data active means activation above about 30%, passing the limit was not always enough; inconclusive means no clear call, values can overlap the other calls;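 further: 0% = neutral control wells and 100% = positive control wells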
# * hit, by the source's call; ? = inconclusive; nt = no result shown. Hits are enriched below; roughly 4.3% of the tested compounds scored in any of these assays.
SMILES,FGF22 binding,SMARCA2 activ,esBAF inh,MITF act,MLL AF4-AF9 inh,Wnt bcat act
C[C@H](CO)N1C[C@H](C)[C@@H](CN(C)S(=O)(=O)c2cccs2)Oc2ccc(NC(=O)Cc3cn(C)c4ccccc34)cc2C1=O,0,nt,-4,nt,-4,nt
C/C=C/c1ccc([C@@H]2[C@@H](CO)N[C@@H]2CN(CC(C)C)C(=O)c2ccccn2)cc1,0,nt,-6,nt,nt,nt
O=C(Cn1cnc2ccccc2c1=O)NCc1ccc2c(c1)OCO2,nt,1,-9,11,nt,nt
COc1ccc(C(=O)NNC(=O)Cc2ccc([N+](=O)[O-])cc2)cc1,nt,-2,11,2,nt,nt
COCc1cc(N2CCNC[C@@H]2C)ccc1N1C[C@@H](C)O[C@@H](C)C1,0,1,nt,nt,nt,-1
CC(=O)C1=C(C)NC(SCC(=O)c2cc(Cl)ccc2Cl)=C(C#N)C1c1ccco1 (stereo unspecified),0,-3,nt,-8,-30,-2
CC(=O)c1cccc(NC(=O)COC(=O)c2ccccc2C)c1,0,6,44*,97*,0,17
Cc1ccc(NC(=O)c2cc3ccccc3oc2=O)cc1S(=O)(=O)N(C)C,nt,nt,nt,-75,nt,nt
CCCN1[C@@H]2c3ccc(C4=CCCCC4)c(=O)n3C[C@@H]2[C@@H](CO)[C@@H]1C(=O)OC,0,nt,1,nt,0,nt
O=C(NC1CCCCCCC1)c1ccccc1O,nt,4,92*,77,nt,18
CCN(C(=O)c1ccco1)c1nc(-c2ccc(OC)cc2)cs1,0,2,81*,nt,-1,21
Cc1cc(C=C(C#N)C#N)c(C)n1-c1ccccc1,nt,0,46*,44,nt,nt
COc1ccc2c3c(n(C)c2c1)[C@@H](CO)N(Cc1ccccc1OC)CC31CCN(C(=O)C2CC2)CC1,0,nt,nt,nt,1,nt
N#C[C@H]1[C@H](c2ccccc2-c2ccccc2F)[C@H](CO)N1C(=O)C1CCC1,0,nt,nt,nt,0,nt
CCN(C(=O)C1=COCCO1)c1nc2c(C)cccc2s1,41,3,48*,71,-5,-4
O=C(Cn1cnc2ccccc2c1=O)Nc1ccc2c(c1)OCO2,0,3,57*,41,2,15
O=C(C[C@@H]1C[C@H]2c3cc(NC(=O)c4cccnc4)ccc3O[C@H]2[C@@H](CO)O1)NC1CCCC1,nt,nt,nt,nt,-1,nt
O=C(Nc1ccccn1)c1ccc(S(=O)(=O)N2CCCCC2)cc1,0,3,40,91*,-1,23
Cc1ccc[n+](CC(=O)c2ccc(NC(=O)c3ccccc3)cc2)c1,44*,1,nt,-4,0,-13
CCN1[C@@H]2c3ccc(/C=C/c4ccccc4)c(=O)n3C[C@H]1[C@H](CO)[C@H]2C(=O)NC1Cc2ccccc2C1,-1,nt,nt,nt,-35,nt
S=C(NCCCN1CCOCC1)N1CCN(c2nc(-c3ccc(Cl)cc3)cs2)CC1,0,-7,nt,-26,33*,-5
Cc1cc(NC(=O)c2ccc3nccnc3c2)ccc1Br,0,2,-8,70,4,66*
CC1Oc2ccccc2N(CC(=O)NCc2ccc3c(c2)OCO3)C1=O (stereo unspecified),43*,1,nt,56,-2,-2
O=C(/C=C/c1ccco1)Nc1cccc(C(=O)Nc2ccccc2C(=O)O)c1,0,-1,-4,3,-8,4
COC(=O)C1=C(C)N(C)C(=NCC2CC2)NC1c1cccc(Cl)c1 (stereo unspecified),0,-6,nt,nt,0,0
SMILES,FGF22 binding,SMARCA2 activ,esBAF inh,MITF act,MLL AF4-AF9 inh,Wnt bcat act
O=[N+]([O-])c1ccc(Sc2cccc3cccnc23)cc1,0,4,46*,6,-39,10
O=C(Nc1ccc2oc(-c3ccccc3)nc2c1)c1ccccc1F,nt,2,51*,58,nt,nt
CCCC#Cc1cnc2c(c1)C(=O)N([C@H](C)CO)C[C@@H](C)[C@H](CN(C)S(=O)(=O)c1ccccc1)O2,0,nt,-6,nt,0,nt
Cc1sc2ncn(/N=C/c3ccco3)c(=O)c2c1C,0,-1,49*,13,-4,22
O=C(CCN1C(=O)C2C3CCC(C3)C2C1=O)Nc1ccccc1Cl (stereo unspecified),0,5,nt,16,-2,0
O=C(Cn1cnc2ccccc21)N/N=C/c1ccccc1,43*,-5,nt,-5,-7,0
Cc1cc([N+](=O)[O-])ccc1N1C(=O)c2ccc(C(=O)Nc3ccccc3C(=O)O)cc2C1=O,1.6*,-3,0,-2,-2,2
O=C(Cc1nnc(NC(=O)c2ccccc2)s1)N/N=C/c1cccc(O)c1,0,0,2,nt,0,3
Nn1c(Nc2ccccc2)nc2ccccc21,nt,4,65*,64,nt,nt
O=[N+]([O-])c1ccc(-c2cn3c(n2)SCC3)cc1,0,-3,60*,nt,-2,-3
O=S(=O)(Cc1ccccc1)N1CCCCN2[C@H](CO)[C@H](c3ccc(-c4cncnc4)cc3)[C@@H]2C1,0,nt,nt,nt,-9,nt
O=C(NCC(=O)N1CCC(Cc2ccccc2)CC1)c1ccccc1F,0,3,53*,nt,-2,45*
Cc1cc(C)c[n+](CC(=O)c2ccc(NC(=O)c3ccccc3)cc2)c1,0,-2,nt,5,1,-1
COc1ccccc1/C=C/C(=O)Oc1cccc2cccnc12,43*,-1,nt,14,1,62*
O=C(Nc1ccc2c(c1)OCCO2)c1cc(-c2ccccn2)nc2ccc(Br)cc12,44*,-2,-5,-9,1,-3
COc1ccc(C(=O)CSc2nnn(-c3cccc(NC(C)=O)c3)n2)cc1,0,2,?,nt,-2,9
Cc1ccc(NC(=O)C2CCN(S(=O)(=O)c3ccc4ccccc4c3)CC2)nc1,0,0,58*,68,-8,-4
O=C(Cc1ccccc1)N1CCC(Oc2cccnc2)CC1,nt,-1,nt,nt,nt,nt
COCCN=C1Sc2nc3ccc(C)cc3cc2CN1Cc1ccco1,nt,3,54*,24,nt,-3
CC1CCN(C(=O)COC(=O)c2n[nH]c3ccccc23)CC1,nt,4,58*,66,nt,nt
C[C@H](NC(=O)C[C@@H]1CC[C@H](NS(=O)(=O)c2cccc(F)c2)[C@@H](CO)O1)c1ccccc1,0,nt,1,nt,-1,nt
CCOC(=O)c1ccc(NC(=S)NCCc2ccccc2F)cc1,44*,-4,-1,-8,4,-2
C[C@H]1CN([C@@H](C)CO)C(=O)c2cc(NC(=O)Nc3ccccc3)ccc2O[C@@H]1CN(C)C(=O)NC1CCCCC1,0,nt,0,nt,-2,nt
Cn1c(N=Nc2ccc(N3CCOCC3)cc2)[n+](C)c2ccccc21,0,-1,nt,-10,58*,14
CCc1nc(SCc2ccc(OC)cc2)n[nH]1,0,-1,33,26,0,10
